Bioassay records (PubChem BioAssay)
PostGolgi yeast: growth inhibition of a yeast mutant, post-Golgi transport screen; post-Golgi transport phenotypic cell assay; inhibition, % at 10 µM; 98,000 tested, 0.9% active; AID 739;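 note: yeast cells grown in 1536-well plates; yeast grown about 18 h at 30C before absorbance read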
CYP2C9 activ: activators of human CYP2C9; P11712; recombinant CYP2C9, luciferin-H conversion, luminescence; hits give high values; factor 1 = untreated enzyme, 0 = blocked; activation factor at 5 µM; 96,000 tested, 1.4% active;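 active = activation factor of 2 or more for CYP2C9 at a 5 µM dose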;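 note: 0 = sulfaphenazole-blocked wells and 1 = vehicle-only wells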
CYP2C9 inhib: inhibitors of human CYP2C9 | CYP2C9 Supersomes, luciferin-H conversion, luminescence | inhibition, % at 5 µM | 96,000 tested, 20% active;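 active = blocking of liver enzyme CYP2C9 beyond about 50% at 5 µM, limit read from the data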
PostGolgi ctrl: inhibits growth of the yeast control strain; efflux-deficient yeast background strain, growth absorbance A615, 16 h; inhibition, % at 10 µM; 98,000 tested, 5% active; AID 738
CYP2C19 inh: blocks human cytochrome P450 2C19. P33261. CYP2C19 Supersomes, luciferin-H EGE luminescence, 30 min. inhibition, % at 5 µM. 96,000 tested, 21% active;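 active = CYP2C19 inhibition above a set limit at 5 µM in the primary screen, cut at about 50% in these data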;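 note: plate controls were negative control wells for no effect and 2.5 mM tranylcypromine positive control for full effect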
Target sequence (P33261 whole entry, looked up): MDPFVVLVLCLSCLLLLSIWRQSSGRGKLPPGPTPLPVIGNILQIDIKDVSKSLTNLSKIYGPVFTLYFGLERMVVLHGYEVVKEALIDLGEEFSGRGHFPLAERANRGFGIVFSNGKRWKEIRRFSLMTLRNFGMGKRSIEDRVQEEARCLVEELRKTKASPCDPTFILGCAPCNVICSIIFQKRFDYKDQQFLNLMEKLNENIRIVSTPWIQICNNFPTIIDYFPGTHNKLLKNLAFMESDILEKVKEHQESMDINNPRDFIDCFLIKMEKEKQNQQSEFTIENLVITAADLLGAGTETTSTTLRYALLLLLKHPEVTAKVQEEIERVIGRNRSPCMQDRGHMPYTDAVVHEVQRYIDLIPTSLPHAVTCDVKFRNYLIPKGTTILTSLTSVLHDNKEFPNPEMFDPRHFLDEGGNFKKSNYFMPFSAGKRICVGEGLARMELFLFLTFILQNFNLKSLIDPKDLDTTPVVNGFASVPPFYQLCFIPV
CYP2C19 act: activators of human cytochrome P450 2C19; activation factor at 5 µM; P33261; recombinant CYP2C19, luciferin-H EGE luminescence; hits give high values; 0 = fully inhibited enzyme, 1 = untreated enzyme; 96,000 tested, under 10 active;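 active = activation factor of at least 2 at 5 µM in the primary screen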;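 note: 0 = wells with 2.5 mM tranylcypromine and 1 = vehicle-only wells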
* hit, by the source's call. Compounds with a hit are over-represented: about 32% of the library has one in this group of screens. Cut-off read from the data, not from the text of the source, unless noted: active = inhibition above about 30%; inactive = the rest.

What do the screens show for `CCn1cc([N+](=O)[O-])c(C(=O)N2CCCC2)n1`?
PostGolgi yeast: -5.9; CYP2C9 activ: 0.6; CYP2C9 inhib: 41.0; PostGolgi ctrl: -4.8; CYP2C19 inh: 55.6*; CYP2C19 act: 0.4

How did CCCCNC(=O)C1CC(=O)N(c2ccc(OC)cc2)C1c1ccc(OC)cc1 (stereo not drawn) do in these assays?
PostGolgi yeast: 0.0; CYP2C9 activ: 0.8; CYP2C9 inhib: 16.7; PostGolgi ctrl: 6.4; CYP2C19 inh: 28.6; CYP2C19 act: 0.7

How did Cc1ccc(/C=N\NC(=O)Cn2c(C)nc3ccccc32)o1 do in these assays?
PostGolgi yeast: 5.0; CYP2C9 activ: 0.9; CYP2C9 inhib: 9.6; PostGolgi ctrl: 8.2; CYP2C19 inh: 3.7; CYP2C19 act: 1

Results for O=C(NCc1ccco1)C(c1ccncc1)N(CCC1=CCCCC1)C(=O)Cn1nnc2ccccc21 (stereo not drawn) ?
PostGolgi yeast: 0.0; CYP2C9 activ: 0.4; CYP2C9 inhib: 61.7*; PostGolgi ctrl: -1.5; CYP2C19 inh: 50.8*; CYP2C19 act: 0.5

What do the screens show for `N#Cc1ccc(CSc2nnc(-c3ccccn3)n2-c2ccccc2)cc1`?
PostGolgi yeast: 0.8; CYP2C9 activ: 0.6; CYP2C9 inhib: 43.2; PostGolgi ctrl: 6.9; CYP2C19 inh: 78.1*; CYP2C19 act: 0.2

What do the screens show for `Cc1nc(NC(=O)c2ccccc2)sc1-c1csc(Nc2ccc(Cl)cc2)n1`?
PostGolgi yeast: -7.4; CYP2C9 activ: 1.2; CYP2C9 inhib: -18.6; PostGolgi ctrl: 19.3; CYP2C19 inh: 44.8; CYP2C19 act: 0.6

What do the screens show for `CCCCNC(=O)CSc1cc(=O)n(C)c2ccccc12`?
PostGolgi yeast: -3.1; CYP2C9 activ: 1; CYP2C9 inhib: -3.9; PostGolgi ctrl: 12.2; CYP2C19 inh: 9.0; CYP2C19 act: 0.9

Results for CC(C)CSc1ncnc2c1oc1nc3c(cc12)COC(C)(C)C3 ?
PostGolgi yeast: 5.1; CYP2C9 activ: 0.3; CYP2C9 inhib: 72.4*; PostGolgi ctrl: 11.1; CYP2C19 inh: 21.2; CYP2C19 act: 0.8

What do the screens show for `CC(CCc1ccccc1)NCc1ccncc1` (stereo not drawn)?
PostGolgi yeast: -2.0; CYP2C9 activ: 0.2; CYP2C9 inhib: 83.3*; PostGolgi ctrl: 24.7; CYP2C19 inh: 95.6*; CYP2C19 act: 0

What do the screens show for `CCc1nc(SC)[nH]c(=O)c1C`?
PostGolgi yeast: 2.5; CYP2C9 activ: 0.8; CYP2C9 inhib: 15.5; PostGolgi ctrl: 16.4; CYP2C19 inh: 95.4*; CYP2C19 act: 0

What do the screens show for `CCOC(=O)C1=C(N)OC2=C(C(=O)CC(C)(C)C2)C1C1CCCCC1` (stereo not drawn)?
PostGolgi yeast: 4.2; CYP2C9 activ: 0.4; CYP2C9 inhib: 56.1*; PostGolgi ctrl: 20.8; CYP2C19 inh: 24.0; CYP2C19 act: 0.8

What do the screens show for `O=C(Cn1nnc(-c2ccccc2)n1)c1ccccc1`?
PostGolgi yeast: 10.5; CYP2C9 activ: 1.2; CYP2C9 inhib: -23.0; PostGolgi ctrl: 19.6; CYP2C19 inh: 59.2*; CYP2C19 act: 0.4

How did CCOC(=O)c1ccc(NC(=O)CC2C(=O)N(c3ccc(F)cc3)C(=O)N2CCC(C)C)cc1 (stereo not drawn) do in these assays?
PostGolgi yeast: -4.6; CYP2C9 activ: 0.6; CYP2C9 inhib: 42.6; PostGolgi ctrl: 1.5; CYP2C19 inh: 53.7*; CYP2C19 act: 0.5

Results for CCN(CC)S(=O)(=O)c1csc(C(=O)NC2CCCCC2)c1 ?
PostGolgi yeast: -6.5; CYP2C9 activ: 0.4; CYP2C9 inhib: 61.8*; PostGolgi ctrl: 19.4; CYP2C19 inh: 2.3; CYP2C19 act: 1

How did O=C(CSc1nc2c(c(=O)n1-c1ccc(Cl)cc1)SCC2)NCc1ccco1 do in these assays?
PostGolgi yeast: -8.8; CYP2C9 activ: 0.8; CYP2C9 inhib: 22.9; PostGolgi ctrl: 14.0; CYP2C19 inh: 29.1; CYP2C19 act: 0.7

How did O=C(NCc1cccnc1)c1cc(-c2cccs2)on1 do in these assays?
PostGolgi yeast: -5.9; CYP2C9 activ: 0.8; CYP2C9 inhib: 19.6; PostGolgi ctrl: 12.9; CYP2C19 inh: 17.0; CYP2C19 act: 0.8

Results for O=C(c1ccc(Br)cc1)N(C1=NCCCCS1)c1ccccc1 ?
PostGolgi yeast: -5.9; CYP2C9 activ: 1.1; CYP2C9 inhib: -6.4; PostGolgi ctrl: 9.1; CYP2C19 inh: 13.7; CYP2C19 act: 0.9

Results for CC1CCN(C(=S)c2cn(Cc3ccccc3F)c3ccccc23)CC1 ?
PostGolgi yeast: 2.0; CYP2C9 activ: 0.7; CYP2C9 inhib: 28.1; PostGolgi ctrl: 15.9; CYP2C19 inh: 26.0; CYP2C19 act: 0.7

Results for CCc1ccc(CCC(=O)Nc2nccs2)o1 ?
PostGolgi yeast: -15.3; CYP2C9 activ: 0.5; CYP2C9 inhib: 47.6; PostGolgi ctrl: 0.1; CYP2C19 inh: 57.9*; CYP2C19 act: 0.4

How did CC1CCN(C(=O)CSc2ccc(-c3ccc(F)cc3)nn2)CC1 do in these assays?
PostGolgi yeast: 3.9; CYP2C9 activ: 0.8; CYP2C9 inhib: 20.4; PostGolgi ctrl: 8.5; CYP2C19 inh: 12.5; CYP2C19 act: 0.9

How did Cc1[nH]nc2c1C1(C(=O)N(Cc3ccc(Cl)cc3)c3ccccc31)C(C#N)=C(N)O2 (stereo not drawn) do in these assays?
PostGolgi yeast: -1.1; CYP2C9 activ: 0.1; CYP2C9 inhib: 92.0*; PostGolgi ctrl: -8.9; CYP2C19 inh: 88.8*; CYP2C19 act: 0.1

What do the screens show for `COc1cc(C(=O)Nc2cnc(NC(=O)C(C)C)cc2C)cc(OC)c1OC`?
PostGolgi yeast: -8.0; PostGolgi ctrl: 6.9

How did CC(C)(C)OC(=O)N1CCC(C(=O)N2CCC[C@H]2C(=O)O)CC1 do in these assays?
PostGolgi yeast: 6.2; CYP2C9 activ: 1; CYP2C9 inhib: -1.9; PostGolgi ctrl: 5.9; CYP2C19 inh: -2.0; CYP2C19 act: 1

How did CCOC(=O)c1ccccc1Oc1c(F)c(F)nc(NCCO)c1F do in these assays?
PostGolgi yeast: -7.0; CYP2C9 activ: 0.5; CYP2C9 inhib: 50.6*; PostGolgi ctrl: 6.0; CYP2C19 inh: 62.4*; CYP2C19 act: 0.4

Results for CCOC(=O)/C(C#N)=C1/C=CN(c2ccccc2)C=N1 ?
PostGolgi yeast: -1.7; CYP2C9 activ: 0.7; CYP2C9 inhib: 30.8; PostGolgi ctrl: 8.6; CYP2C19 inh: 0.5; CYP2C19 act: 1

What do the screens show for `CCOc1cc(C2C(C#N)=C(N)Oc3n[nH]c(C)c32)ccc1OCCN1CCOCC1` (stereo not drawn)?
PostGolgi yeast: 5.0; CYP2C9 activ: 1; CYP2C9 inhib: 0.2; PostGolgi ctrl: 1.5; CYP2C19 inh: 3.1; CYP2C19 act: 1

Results for CCC(=O)N1CCn2c1nc1ccccc12 ?
PostGolgi yeast: -1.5; CYP2C9 activ: 0.8; CYP2C9 inhib: 19.1; PostGolgi ctrl: 1.9; CYP2C19 inh: -3.0; CYP2C19 act: 1

Results for O=C(Nc1ccc(N2CCOCC2)cc1)C1CC1 ?
PostGolgi yeast: -1.9; CYP2C9 activ: 1.1; CYP2C9 inhib: -5.5; PostGolgi ctrl: 14.9; CYP2C19 inh: 2.8; CYP2C19 act: 1

What do the screens show for `O=C(CSc1nnc(-c2cccs2)n1-c1cccc(Cl)c1)c1cccc2c1OCCO2`?
PostGolgi yeast: 9.4; CYP2C9 activ: 0.2; CYP2C9 inhib: 84.9*; PostGolgi ctrl: 9.0; CYP2C19 inh: 72.0*; CYP2C19 act: 0.3

What do the screens show for `Cn1c(SCc2c(Cl)cccc2Cl)nnc1-c1cccs1`?
PostGolgi yeast: -0.6; CYP2C9 activ: 0.2; CYP2C9 inhib: 75.7*; PostGolgi ctrl: 6.7; CYP2C19 inh: 98.1*; CYP2C19 act: 0
